Measured values reported in PubChem BioAssay (Tox21).
Records with an inconclusive call do not appear. Calls of active or inactive are those of the source. Unless noted, calls follow the shape of the dose curve; as a rule, active = well fitted curve in the direction sought with a large enough effect in the repeat runs; inconclusive = weak or mixed curves; inactive = no such curve, though single readings can be large; an effect the other way counts as inactive or inconclusive.

Assays:
[1] = target: Thyrotropin receptor (Homo sapiens) (UniProt P16473); test: qHTS assay to identify small molecule antagonists of the thyroid stimulating hormone receptor (TSHR) signaling pathway (AID 1259385; calls by dose curve; also: nearly all actives have a fitted effect of over 20% in size)
Summary of the method: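 TSHR-HEK293 cells (800/well) plated 18 h, then compounds with Ro20-1724 and TSH at 1.5 ng/mL final, 30 min at room temperature. cAMP quantified by HTRF (cAMP-d2/anti-cAMP-cryptate, 1 h); 15 concentrations in triplicate.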

[2] = qHTS assay to identify small molecule agonists of the estrogen receptor alpha (ER-alpha) signaling pathway in the presence of an antagonist - cell viability counter screen (AID 1259386);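 also: series mostly up to about 92 µM; cells exposed to compounds for 22 h at 37 °C before the viability read; nearly all actives have a fitted effect of over 30% in size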
Summary of the method: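 VM7Luc4E2 cells (endogenous full-length ER-alpha, 4×ERE-luciferase) were held 5 days in phenol red-free medium with 10% charcoal-stripped FBS, plated, then given 10.0nM ICI-182,780 and compounds at 15 concentrations for 22hr at 37C; viability read by CellTiter-Fluor fluorescence.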

[3] = target: Progesterone receptor (Homo sapiens) (UniProt P06401); test: qHTS assay to identify small molecule agonists of the progesterone receptor (PR) signaling pathway (AID 1346784; calls by dose curve; also: nearly all actives have a fitted effect of over 30% in size)
Summary of the method: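 Seed PR-UAS-bla HEK 293T cells (2% charcoal-stripped FBS), incubate 6 hr at 37C; add compounds in DMSO, 16 hr at 37C; add LiveBLAzer B/G substrate, 2 hr RT; read fluorescence intensity.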

[4] = target: Progesterone receptor (Homo sapiens) (UniProt P06401); test: qHTS assay to identify small molecule antagonists of the progesterone receptor (PR) signaling pathway (AID 1346795; active = well fitted inhibition curve with a large enough effect in the signal ratio in the repeat runs, not every such curve was filed as active; the % refers to the signal ratio)
Summary of the method: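 Screening used a GripTite HEK293T line with PR-responsive UAS-beta-lactamase. Cells were challenged with compound in the presence of 1 nM R5020 final for 16 hr at 37C; B/G FRET substrate, 2 hr room temperature, fluorescence.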

[5] = qHTS assay to identify small molecule antagonists of the progesterone receptor (PR) signaling pathway - cell viability counter screen (AID 1346798); also: series mostly up to about 92 µM; nearly all actives have a fitted effect of over 50% in size
Summary of the method: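 Measures cytotoxicity in parallel with the PR antagonist reporter read: HEK293T PR-UAS-bla cells get compound and R5020 for 16 hr, and remaining viable cells are quantified by CellTiter-Glo luminescence.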

[6] = qHTS assay to identify small molecule agonists of the progesterone receptor (PR) signaling pathway - cell viability counter screen (AID 1346799; calls by dose curve; also: nearly all actives have a fitted effect of over 45% in size)
Summary of the method: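 Using the same plates as the PR reporter screen, HEK293T PR-UAS-bla cells received compounds for 16 hr at 37C and were then lysed with CellTiter-Glo; luminescence was read 30 min later at room temperature.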

[7] = qHTS assay to identify small molecule antagonists of the TGF-beta/Smad signaling pathway - cell viability counter screen (AID 1346824); also: nearly all actives have a fitted effect of over 50% in size
Summary of the method: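 SBE-bla HEK 293T cells, incubated overnight, then compound plus 0.25 ng/mL TGF-beta1 (stock added) for 5 hr at 37 C. Viability was read in the same wells by CellTiter-Glo luminescence after 30 min at room temperature.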

[8] = qHTS assay to identify small molecule agonists of the TGF-beta/Smad signaling pathway - cell viability counter screen (AID 1346829); also: top concentration of the series differs between compounds; nearly all actives have a fitted effect of over 45% in size
Summary of the method: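 Tox21 qHTS format: SBE-bla HEK 293T cells treated with DMSO-dissolved compounds for 5 hr; CellTiter-Glo luminescence after 30 min at room temperature.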

[9] = qHTS assay to identify small molecule agonists of the TGF-beta/Smad signaling pathway (AID 1346859; active = well fitted activation curve with a large enough effect in the signal ratio in the repeat runs, not every such curve was filed as active; the % refers to the signal ratio; also: series mostly up to about 77 µM)
Summary of the method: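 Beta-lactamase reporter activity downstream of Smad binding elements was measured in stably transfected HEK 293T cells; compounds were incubated for 5 hr, substrate for 2 hr at room temperature.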

[10] = target: Thyrotropin-releasing hormone receptor (Homo sapiens) (UniProt P34981); test: qHTS assay to identify small molecule antagonists of the thyrotropin-releasing hormone receptor (TRHR) signaling pathway (AID 1346877; active = well fitted inhibition curve with a large enough effect in the repeat runs, not every such curve was filed as active; also: series mostly up to about 51 µM)
Summary of the method: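 TRHR-expressing HEK293 cells were seeded, cultured 18 h at 37 °C, then loaded with calcium dye for 2 h. Compounds were pre-incubated 5 min at room temperature before 1 nM TRH (final) was added, and kinetic fluorescence was recorded for 3 min.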

[11] = target: Thyrotropin-releasing hormone receptor (Homo sapiens) (UniProt P34981); test: qHTS assay to identify small molecule agonists of the thyrotropin-releasing hormone receptor (TRHR) signaling pathway (AID 1346891; calls by dose curve; also: series mostly up to about 58 µM)
Summary of the method: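 Overnight-plated (18 h, 37 °C, 5% CO2) TRHR-Hek293 cells; 2 h calcium dye at 37 °C; compound in DMSO; 3-min kinetic fluorescence read.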

[12] = Human pregnane X receptor (PXR) small molecule agonists, qHTS cell viability counter screen (AID 1346977); also: nearly all actives have a fitted effect of over 50% in size
Summary of the method: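 After a 5hr pre-incubation, PXR-Luc HepG2 cells received compounds plus positive control in DMSO and were kept 24hr at 37C. Cell viability was quantified by fluorescence from CellTiter-Fluor added for the final hour.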

[13] = Caspase-3/7 induction in HepG2 cells by small molecules, qHTS assay (AID 1346978); also: nearly all actives have a fitted effect of over 15% in size
Summary of the method: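 Wild-type HepG2 cells, 2,000/well, settled 5 hr at 37 C and 5% CO2, then compound-treated for 17 hr; caspase-3/7 activity read by luminescent Caspase-Glo 3/7 after 30 min at room temperature.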

[14] = Caspase-3/7 induction in CHO-K1 cells by small molecules, qHTS cell viability counter screen (AID 1346979); also: nearly all actives have a fitted effect of over 35% in size
Summary of the method: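 Multiplexed with Caspase-Glo 3/7 in CHO-K1 cells, this counter screen added CellTiter-Fluor after 16hr of compound exposure and recorded fluorescence 1hr later.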

[15] = Caspase-3/7 induction in CHO-K1 cells by small molecules, qHTS assay (AID 1346980); also: nearly all actives have a fitted effect of over 15% in size
Summary of the method: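 Wild-type CHO-K1 cells exposed to compounds for 17hr at 37 C, 5% CO2. Caspase-3/7 activity then measured by Caspase-Glo 3/7 luminescence after 30min at room temperature.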

[16] = Caspase-3/7 induction in HepG2 cells by small molecules, qHTS cell viability counter screen (AID 1346981); also: series mostly up to about 92 µM; nearly all actives have a fitted effect of over 30% in size
Summary of the method: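 Wild-type HepG2 cells (2,000/well) were allowed to settle for 5 hr at 37 C, 5% CO2, then dosed with compounds in DMSO by pin transfer. After 16 hr at 37 C, CellTiter-Fluor was added and fluorescence read 1 hr later.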

[17] = target: Nuclear receptor subfamily 1 group I member 2 (Homo sapiens) (UniProt O75469); test: Human pregnane X receptor (PXR) small molecule agonists, qHTS assay (AID 1346982); also: nearly all actives have a fitted effect of over 35% in size
Summary of the method: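 PXR-Luc HepG2 cells (CYP3A4 promoter-driven luciferase) were seeded in medium with 5% charcoal-stripped FBS, left 5 hr at 37 C, then exposed to compounds in DMSO for 24 hr. Luminescence was read after ONE-Glo addition.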

Measured: Potency

Chain of Nuclear receptor subfamily 1 group I member 2 (Homo sapiens) (O75469 whole entry, looked up): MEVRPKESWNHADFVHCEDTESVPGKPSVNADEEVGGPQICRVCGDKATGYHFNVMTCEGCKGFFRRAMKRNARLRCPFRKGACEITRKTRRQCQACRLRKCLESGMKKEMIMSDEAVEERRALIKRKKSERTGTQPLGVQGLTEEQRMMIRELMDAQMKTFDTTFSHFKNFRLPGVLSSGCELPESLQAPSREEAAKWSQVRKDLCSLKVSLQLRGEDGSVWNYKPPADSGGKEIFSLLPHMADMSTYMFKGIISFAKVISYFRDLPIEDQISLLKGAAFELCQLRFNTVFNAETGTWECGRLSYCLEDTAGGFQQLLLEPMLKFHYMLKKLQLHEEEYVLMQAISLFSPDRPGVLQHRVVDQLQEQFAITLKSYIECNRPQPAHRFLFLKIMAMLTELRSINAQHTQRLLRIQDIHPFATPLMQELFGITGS
Chain of Thyrotropin-releasing hormone receptor (Homo sapiens) (P34981 whole entry, looked up): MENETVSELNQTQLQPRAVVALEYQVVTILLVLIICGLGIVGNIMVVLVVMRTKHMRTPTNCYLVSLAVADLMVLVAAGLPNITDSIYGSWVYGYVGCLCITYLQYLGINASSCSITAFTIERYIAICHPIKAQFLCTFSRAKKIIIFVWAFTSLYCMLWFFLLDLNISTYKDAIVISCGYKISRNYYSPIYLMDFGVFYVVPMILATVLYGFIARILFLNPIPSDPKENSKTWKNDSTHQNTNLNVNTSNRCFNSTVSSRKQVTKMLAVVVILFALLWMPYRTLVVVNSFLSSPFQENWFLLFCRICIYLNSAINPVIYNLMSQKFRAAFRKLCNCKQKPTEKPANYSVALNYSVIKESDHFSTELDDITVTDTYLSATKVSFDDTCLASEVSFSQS
Chain of Progesterone receptor (Homo sapiens) (P06401 whole entry, looked up): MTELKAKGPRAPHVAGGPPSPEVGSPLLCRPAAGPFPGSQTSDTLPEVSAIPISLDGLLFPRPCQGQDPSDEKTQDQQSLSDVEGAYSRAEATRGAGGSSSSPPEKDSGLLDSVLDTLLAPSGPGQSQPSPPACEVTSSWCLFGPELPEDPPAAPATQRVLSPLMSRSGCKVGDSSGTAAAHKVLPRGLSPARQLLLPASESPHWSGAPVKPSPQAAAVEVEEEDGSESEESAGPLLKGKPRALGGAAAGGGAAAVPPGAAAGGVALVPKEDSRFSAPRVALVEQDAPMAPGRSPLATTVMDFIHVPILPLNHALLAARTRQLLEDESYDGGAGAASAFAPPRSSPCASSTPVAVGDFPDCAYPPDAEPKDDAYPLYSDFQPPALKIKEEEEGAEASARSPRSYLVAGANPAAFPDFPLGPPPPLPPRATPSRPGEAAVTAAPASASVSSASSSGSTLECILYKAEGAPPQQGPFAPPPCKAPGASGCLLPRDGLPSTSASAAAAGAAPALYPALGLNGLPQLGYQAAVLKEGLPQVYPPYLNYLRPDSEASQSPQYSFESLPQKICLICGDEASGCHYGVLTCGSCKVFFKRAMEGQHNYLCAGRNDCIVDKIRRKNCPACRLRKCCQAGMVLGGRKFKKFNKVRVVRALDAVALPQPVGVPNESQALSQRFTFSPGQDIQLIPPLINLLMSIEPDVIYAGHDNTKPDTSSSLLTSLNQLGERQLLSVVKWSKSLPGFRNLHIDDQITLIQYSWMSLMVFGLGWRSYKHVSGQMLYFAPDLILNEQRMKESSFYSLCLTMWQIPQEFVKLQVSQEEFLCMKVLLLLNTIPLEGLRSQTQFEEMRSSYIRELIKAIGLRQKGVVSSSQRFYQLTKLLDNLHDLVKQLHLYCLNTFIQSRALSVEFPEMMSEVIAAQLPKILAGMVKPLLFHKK
Chain of Thyrotropin receptor (Homo sapiens) (P16473 whole entry, looked up): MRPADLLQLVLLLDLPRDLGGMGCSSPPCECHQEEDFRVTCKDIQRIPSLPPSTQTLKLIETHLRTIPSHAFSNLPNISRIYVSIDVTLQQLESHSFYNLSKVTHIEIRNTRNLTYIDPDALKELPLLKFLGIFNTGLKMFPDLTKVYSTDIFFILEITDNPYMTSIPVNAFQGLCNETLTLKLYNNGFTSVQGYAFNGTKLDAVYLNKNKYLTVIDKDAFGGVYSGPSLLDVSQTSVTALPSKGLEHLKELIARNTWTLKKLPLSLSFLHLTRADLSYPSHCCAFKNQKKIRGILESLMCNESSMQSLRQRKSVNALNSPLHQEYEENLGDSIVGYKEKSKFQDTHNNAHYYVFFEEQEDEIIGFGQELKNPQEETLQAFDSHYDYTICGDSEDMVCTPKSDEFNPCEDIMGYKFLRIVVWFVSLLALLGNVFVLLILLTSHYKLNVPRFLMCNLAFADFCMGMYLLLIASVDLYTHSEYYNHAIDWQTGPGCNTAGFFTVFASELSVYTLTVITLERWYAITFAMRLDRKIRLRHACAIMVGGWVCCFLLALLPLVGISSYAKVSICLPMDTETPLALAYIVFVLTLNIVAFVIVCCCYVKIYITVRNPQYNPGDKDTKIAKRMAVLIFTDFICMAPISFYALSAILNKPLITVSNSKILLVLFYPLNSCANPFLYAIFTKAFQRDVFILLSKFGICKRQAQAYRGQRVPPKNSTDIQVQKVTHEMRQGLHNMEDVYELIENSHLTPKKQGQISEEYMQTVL

O=C1CC2CC1C1CCCC21 (stereo unspecified)
not listed: [17]
inactive: all other assays above

CC(C)CNCC(C)C
inactive: all assays above

CCCN(CCC)CCc1cccc2c1CC(=O)N2
not listed: [8]
inactive: all other assays above

CCCCCCCCS(=O)(=O)Cl
inactive: all assays above

Nc1c[n+](N2CCOCC2)no1
not listed: [15]
inactive: all other assays above

COC(=O)CC(C)=O
inactive: all assays above

COc1ccccc1OCC(O)CN1CCN(CC(=O)Nc2c(C)cccc2C)CC1 (stereo unspecified)
not listed: [15]
inactive: all other assays above

Cc1ccc(C#N)cc1
not listed: [10]
inactive: all other assays above
